These results are taken from PubChem BioAssay (NCATS).

The subject of one experiment is MCC-13. The experiment in a line: qHTS assay to identify novel small-molecules to repurpose for Merkel cell carcinoma treatment (AID 1296009). Note: nearly all actives have a fitted effect of over 60% in size. Particulars: MCC and control cell lines, CellTiter-Glo viability, 72 h; series mostly up to 46 µM. Put shortly:
(§1)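 qHTS format: cells treated with library compounds in DMSO across 8 (NPC) or 11 (MIPE) concentrations. Readout after 72 hr at 37 degree celsius was CellTiter-Glo luminescence.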
(In qHTS, concentration-response curves come from the screen itself.)

The next experiment deals with MCC-26. Described as above. Particulars: MCC and control cell lines, CellTiter-Glo viability, 72 h; series mostly up to 46 µM. Put shortly: as §1
Another experiment has as its system MKL-1. Described as above. Particulars: MCC and control cell lines, CellTiter-Glo viability, 72 h; series mostly up to 46 µM. Put shortly:
as §1
On the technique in general: Cellular ATP, detected with luciferase, serves as a proxy for viable cell number.

The next experiment has as its system MKL-2. Described as above. Particulars: MCC and control cell lines, CellTiter-Glo viability, 72 h; series mostly up to 46 µM. Put shortly:
as §1

For a further experiment, the system named is NIH3T3. The description is as above. Particulars: MCC and control cell lines, CellTiter-Glo viability, 72 h; at 44.8 µM (top of the series) unless noted. Put shortly: as §1
The next experiment relates to UISO. The experiment is described as above. Particulars: MCC and control cell lines, CellTiter-Glo viability, 72 h; series mostly up to 46 µM. Put shortly: as §1
Another experiment concerns WaGa. The experiment is described as above. Particulars: MCC and control cell lines, CellTiter-Glo viability, 72 h; series mostly up to 46 µM. Put shortly:
as §1

In a further experiment the test system is C33A. In words: Primary qHTS to identify gynecologic anti-cancer compounds using libraries of approved drugs and bioactive compounds (AID 1345084). Note: nearly all actives have a fitted effect of over 55% in size. Particulars: Gynecologic cancer cell panel viability, ATPlite luminescence, 48 h; series mostly up to 57.5 µM. Put shortly:
(§2)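 ATP-based viability (ATPlite), 1,000 cells/well, 16 h pre-incubation, 48 h compound at 37 C, 5% CO2, 15 min RT before read.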

Another experiment has as its system CASKI. Described as above. Particulars: Gynecologic cancer cell panel viability, ATPlite luminescence, 48 h; series mostly up to 57.5 µM. Put shortly: as §2
Another experiment has as its system Es-2. The description is as above. Particulars: Gynecologic cancer cell panel viability, ATPlite luminescence, 48 h; series mostly up to 57.5 µM. Put shortly: as §2
Another experiment concerns HeLa. The experiment is described as above. Particulars: Gynecologic cancer cell panel viability, ATPlite luminescence, 48 h; series mostly up to 57.5 µM. Put shortly:
as §2

Another experiment concerns Hek293T. The experiment is described as above. Particulars: Gynecologic cancer cell panel viability, ATPlite luminescence, 48 h, control line for the selectivity index; series mostly up to 57.5 µM. Put shortly:
as §2

The subject of a further experiment is JEG-3. The experiment is described as above. Particulars: Gynecologic cancer cell panel viability, ATPlite luminescence, 48 h; series mostly up to 57.5 µM. Put shortly: as §2
The next experiment has as its system OV90. The description is as above. Particulars: Gynecologic cancer cell panel viability, ATPlite luminescence, 48 h; series mostly up to 57.5 µM. Put shortly:
as §2

The test system of the next experiment is PA-1. Described as above. Particulars: Gynecologic cancer cell panel viability, ATPlite luminescence, 48 h; series mostly up to 57.5 µM. Put shortly:
as §2

Another experiment concerns SKOV3. The experiment is described as above. Particulars: Gynecologic cancer cell panel viability, ATPlite luminescence, 48 h; series mostly up to 57.5 µM. Put shortly: as §2
The subject of a further experiment is Tov-21-G. Described as above. Particulars: Gynecologic cancer cell panel viability, ATPlite luminescence, 48 h; series mostly up to 57.5 µM. Put shortly:
as §2

The next experiment concerns Tov112D. The experiment is described as above. Particulars: Gynecologic cancer cell panel viability, ATPlite luminescence, 48 h; series mostly up to 57.5 µM. Put shortly:
as §2

A short description of experiment [1]: Drug repurposing screens with cells derived from glioblastoma tumor samples (AID 1345199). Note: nearly all actives have a fitted effect of over 40% in size. Note: potency is the fitted concentration of half-maximal effect. Particulars: GBM patient neurospheres viability, ATP luminescence, 48 h. Put shortly: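 Four patient lines of CD133+ GBM neurospheres were screened at several concentrations; hits were retested in those lines plus three slower-growing GBM lines, using 48-hour treatment and ATP-based viability.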

A further experiment deals with CAOV3. In words: Primary qHTS to identify gynecologic anti-cancer compounds using libraries of approved drugs and bioactive compounds (AID 1345084). Note: nearly all actives have a fitted effect of over 55% in size. Particulars: Gynecologic cancer cell panel viability, ATPlite luminescence, 48 h; series mostly up to 57.5 µM. Put shortly: as §2
Setting [2] is: at 45.9 µM (top of the series), tumour line B.
Setting [3] is: at 45.9 µM (top of the series), tumour line D.
Where [4] appears, read: at 46 µM (top of the series), tumour line A.
Where [5] appears, read: at 46.1 µM (top of the series), tumour line C.

Results filed as inconclusive are left out. A number with no mark means an inactive call. Active and inactive are the calls of the source. Calls come from the whole dose curve; as a rule, active = well fitted curve in the direction sought with a large enough effect; inconclusive = small, poorly fitted or top-dose-only effect, or another doubt; inactive = no such curve, though single readings can be large; an effect the other way counts as inactive or inconclusive.
% is set by controls: 0 for no effect and ±100 for the full control effect.

Regarding `CCCCOc1cc(C(=O)OCCN(CC)CC)ccc1N`, the Potency result in the experiment with MCC-13, in the experiment with MCC-26, with MKL-1, in the experiment on MKL-2, with UISO and in the experiment with WaGa was “inactive” each time. Besides, the Potency result with C33A, in the experiment on CASKI, in the experiment with Es-2, in the experiment with HeLa, with Hek293T and with JEG-3 was “inactive” in each case. Further, the Potency entry in the experiment on OV90, in the experiment on PA-1, with SKOV3, in the experiment with Tov-21-G and with Tov112D was “inactive” in each case. Moreover, in the experiment with NIH3T3, the outcome was inactive. The activity, negative = cell killing in [1] (at 20 µM (top of the series), tumour line C) is -6.35%; in experiment [1] (at 21.2 µM (top of the series), tumour line B), -29.6%. In experiment [1] (tumour line A), the Potency was 11.2 µM (active).
Consider `CCOC(=O)[C@H](CCc1ccccc1)N[C@@H](C)C(=O)N1C(=O)N(C)C[C@H]1C(=O)O`, for which the Potency entry in the experiment on MCC-13, with MCC-26, in the experiment on MKL-1, in the experiment on MKL-2, in the experiment on UISO and with WaGa was “inactive” in each case. The Potency entry with C33A, in the experiment with CAOV3, in the experiment with CASKI, in the experiment with Es-2, in the experiment on HeLa and in the experiment with Hek293T was “inactive” throughout. Moreover, the Potency entry with JEG-3, in the experiment with OV90, in the experiment on PA-1, with SKOV3, in the experiment with Tov-21-G and in the experiment on Tov112D was “inactive” each time. The result in the experiment on NIH3T3 was inactive. Moreover, the activity, negative = cell killing was -4.44% in experiment [1] (setting [2]), -4.75% in [1] (setting [3]) and -37.7% in experiment [1] (setting [4]).
Consider `NC(N)=NCCC[C@H](N)C(=O)O`, for which the activity change, negative = cytotoxicity in the experiment with MCC-13 was 10.7% [at 4.84 µM]; in the experiment with MCC-26, 1.83% [at 4.84 µM]; in the experiment with MKL-1, 12.8% [at 4.84 µM]; with MKL-2, 13.9% [at 4.84 µM]; in the experiment on UISO it was 9.23% [at 4.84 µM]; with WaGa it was 4.2% [at 4.84 µM]. Besides, the activity change, negative = cytotoxicity in the experiment with C33A is -3.38% [at 6.55 µM]; in the experiment with CAOV3, 24.7% [at 6.55 µM]; in the experiment with CASKI, 1.66% [at 6.55 µM]; in the experiment on Es-2 it was 2.88% [at 6.55 µM]; in the experiment with HeLa, 8.2% [at 6.55 µM]; with Hek293T, 14.9% [at 6.55 µM]. For the same compound, the activity change, negative = cytotoxicity is 7.79% [at 6.55 µM] in the experiment on JEG-3; 6.81% [at 6.55 µM] in the experiment on OV90; 23.1% [at 6.55 µM] in the experiment with PA-1; 0% [at 6.55 µM] with SKOV3; -4.36% [at 6.55 µM] in the experiment on Tov-21-G; 4.12% [at 6.55 µM] in the experiment on Tov112D. For the same compound, in the experiment with NIH3T3, the outcome was “inactive [at 4.96 µM]”. Besides, the activity, negative = cell killing was -14.6% in [1] (setting [2]), -0.948% in [1] (setting [3]), -22.1% in experiment [1] (setting [4]) and 18.8% in experiment [1] (setting [5]).
As for `C[C@](N)(Cc1ccc(O)cc1)C(=O)O`, the activity change, negative = cytotoxicity was 6.34% [at 4.84 µM] with MCC-13; 5.04% [at 4.84 µM] with MCC-26; -2.87% [at 4.84 µM] in the experiment on MKL-1; 7.48% [at 4.84 µM] in the experiment on MKL-2; 17.6% [at 4.84 µM] with UISO; -0.23% [at 4.84 µM] in the experiment with WaGa. The activity change, negative = cytotoxicity in the experiment with C33A is 11.8% [at 6.55 µM]; in the experiment with CAOV3, 1.31% [at 6.55 µM]; in the experiment on CASKI it was 2.23% [at 6.55 µM]; in the experiment on Es-2, -8.81% [at 6.55 µM]; in the experiment with HeLa, 0.756% [at 6.55 µM]; with Hek293T, -0.946% [at 6.55 µM]. Moreover, the activity change, negative = cytotoxicity in the experiment with JEG-3 is 2.69% [at 6.55 µM]; in the experiment on OV90 it was 0.672% [at 6.55 µM]; in the experiment with PA-1, 12.1% [at 6.55 µM]; in the experiment with Tov-21-G, -3.06% [at 6.55 µM]; with Tov112D it was 0.865% [at 6.55 µM]. Moreover, the outcome in the experiment on NIH3T3 was “inactive [at 4.96 µM]”. In addition, the activity, negative = cell killing in experiment [1] (setting [2]) was -4.97%; in experiment [1] (setting [3]), 3.89%; in experiment [1] (setting [4]), -16.9%; in [1] (setting [5]), 0.308%.
Consider `OCC(O)CN1CCN(c2ccccc2)CC1` (centres undefined), for which the Potency result in the experiment with MCC-13, with MCC-26, in the experiment on MKL-1, with MKL-2, with UISO and with WaGa was “inactive” throughout. Moreover, the Potency result in the experiment with C33A, with CASKI, with Es-2, in the experiment on HeLa, in the experiment with Hek293T and with JEG-3 was “inactive” throughout. Moreover, the Potency entry in the experiment on OV90, in the experiment on PA-1, with SKOV3, in the experiment with Tov-21-G and with Tov112D was “inactive” each time. For the same compound, in the experiment on NIH3T3, the result was inactive. For the same compound, the activity, negative = cell killing in experiment [1] (setting [2]) is -18.5%; in [1] (setting [3]), -7.12%; in experiment [1] (setting [5]) it was -25.1%.
